Compound activity from PubChem BioAssay.
An excerpt weighted towards active compounds, which were near 10% of everything screened.
HP1b binding inh: HTS for Inhibitors of HP1-beta Chromodomain Interactions with Methylated Histone Tails; Chromobox protein homolog 1 (Homo sapiens), P83916; AlphaScreen HP1-beta / biotin-H3K9me3 peptide binding; Potency, µM (titrated, usually from 114 µM), for inactives: at the top dose activity change, negative = inhibition, actives largely listed as inhibitors; 390,000 compounds, 0.56% hits; note: nearly all actives have a fitted effect of over 70% in size
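Compound inhibition of the preformed complex between 50 nM HP1-beta and 50 nM biotinylated H3K9me3 peptide was read by AlphaScreen. Buffer was PBS pH 7.4 with 0.01% Tween-20. Incubations ran 30 min at room temperature, with 10 ug/mL donor/acceptor beads.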
GLS inhibitor: qHTS for Inhibitors of Glutaminase (GLS); 410,000 compounds, 0.21% hits; Potency, µM (top dose mostly 45.5 µM), without a hit: at the top dose activity change, negative = inhibition, actives largely listed as inhibitors; GLS enzymatic activity, qHTS titration; note: % is set by controls: 0 for no effect and ±100 for the full control effect
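Enzyme dispensed in phosphate buffer (45 mM, pH 8.2, 0.02% Tween-20), compounds pinned in, then 1 mM L-glutamine solution and the glutamate oxidase–HRP–Amplex Red mix added; fluorescence read immediately and again after 30 min at room temperature.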
G9a inh: qHTS Assay for Inhibitors of Histone Lysine Methyltransferase G9a; Histone-lysine N-methyltransferase EHMT2 (Homo sapiens), Q96KQ7; G9a H3K9 monomethylation, AlphaScreen, 2 h; Potency, µM (titrated, usually from 102 µM), inactives show at the top dose activity, negative = inhibition, most hits filed as inhibitors; 350,000 compounds, 8.8% hits; note: % is set by controls: 0 for no effect and ±100 for the full control effect; nearly all actives have a fitted effect of over 75% in size
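G9a (20 nM) was preincubated 15 min with compound, then reacted 2 h at room temperature with 500 nM biotin-H3K9 peptide and 20 µM SAM. Monomethyl-H3K9 detected by AlphaScreen using anti-H3K9me1 antibody.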
JMJD2A Tudor inh: qHTS Assay for Inhibitors of JMJD2A-Tudor Domain | Lysine-specific demethylase 4A (Homo sapiens), O75164 | AlphaScreen JMJD2A-Tudor / H3K4me3 peptide binding | Potency, µM (titrated, usually from 114 µM), for the others: top-dose activity change, negative = inhibition, usual class: inhibitors | 390,000 compounds, 4.4% hits | AID 504339, 2011; note: % is set by controls: 0 for no effect and ±100 for the full control effect; nearly all actives have a fitted effect of over 50% in size
BAZ2B inh: qHTS Assay for Inhibitors of BAZ2B; 360,000 compounds, 4.4% hits; Potency, µM (top dose mostly 114 µM), inactives show at the top dose activity change, negative = inhibition, actives largely listed as inhibitors; AlphaScreen BAZ2B-H3K14Ac peptide displacement; Bromodomain adjacent to zinc finger domain protein 2B (Homo sapiens), Q9UIF8; note: % is set by controls: 0 for no effect and ±100 for the full control effect; nearly all actives have a fitted effect of over 60% in size
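In this displacement format the biotinylated H3(5-23) peptide acetylated at Lys14 serves as ligand at 50 nM, with BAZ2B at 50 nM in PBS pH 7.4 containing 0.01% Tween-20. Donor and acceptor beads are 10 ug/mL final.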
L3MBTL1 inh: qHTS Assay for the Inhibitors of L3MBTL1. AlphaScreen L3MBTL1–H3K9me1 peptide binding. AID 485360, 2010. Potency, µM (top dose mostly 57.1 µM), for the others: at the highest dose activity, negative = inhibition, actives largely listed as inhibitors. 230,000 compounds, 0.66% hits; note: % is set by controls: 0 for no effect and ±100 for the full control effect; nearly all actives have a fitted effect of over 60% in size
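L3MBTL1 50 nM + b-AHA-H3(1-15)K9me1 75 nM, 30 min RT; compound added, 30 min RT; streptavidin donor/Ni-chelate acceptor beads 10 ug/mL each final, 30 min RT dark; AlphaScreen read.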
Numbers without * were called inactive; ? = inconclusive; nt = not tested or not shown; [ ] = remark or other dose. Calls come from the whole dose curve; as a rule, active = well fitted curve in the direction sought with a large enough effect; inconclusive = small, poorly fitted or top-dose-only effect, or another doubt; inactive = no such curve, though single readings can be large; an effect the other way counts as inactive or inconclusive. Potency is the fitted concentration of half-maximal effect.

SMILES	HP1b binding inh	GLS inhibitor	G9a inh	JMJD2A Tudor inh	BAZ2B inh	L3MBTL1 inh
C1=C(c2ccccc2)N2CCN=C2S1	20.8%	14.5%	-36.5%[59 µM]	-11.9%	-1.9%	nt
Cc1ccc(-c2nnc3ccc(SCC(=O)Nc4cc(C)on4)nn23)cc1	28.6%	-5.1%	?	-1.9%	3.0%	2.0%
COc1ccc(Nc2c3c(nc4ccccc24)CCCC3)cc1OC	?	0.0%	-8.7%[59 µM]	?	?	nt
COc1cc(OC)c(C=CC(=O)c2ccccc2O)c(OC)c1	28.2µM*	-6.2%	nt	?	nt	nt
CCc1ccc(NC(=O)c2cc3c(COC(C)=O)cnc(C)c3oc2=O)cc1	-3.0%	-0.2%	-3.9%[59 µM]	-23.5%	-2.5%	nt
CC(=O)C(Sc1nc(N(C)C)nc(N(C)C)n1)C(=O)Nc1ccccc1 (stereo unspecified)	54.9%	2.1%	?	6.5%	-23.6%	-1.2%[11.4 µM]
COc1ccc(Nc2nnc(-c3ccc(O)cc3)c3ccccc23)cc1C(N)=O	25.5%	7.94µM*	-8.5%	-15.6%	-13.9%	4.8%
CC(=O)SC1CC2=CC(=O)CC[C@]2(C)C2CC[C@@]3(C)[C@@H](CC[C@@]34CCC(=O)O4)C12 (stereo partly specified)	nt	nt	9.2%[12.7 µM]	nt	nt	nt
CC1=C(C(=O)Nc2ccccc2C)C(c2ccc[nH]2)n2ncnc2N1 (stereo unspecified)	-2.4%[57 µM]	?	-3.8%[59 µM]	56.2µM*	50.1µM*	nt
CCCCCNc1nc(N2CCCC2)c2c(c1C#N)CCN(C)C2	-39.1%	-16.4%	50.1µM*	56.2µM*	?	-2.4%
O=C(CCc1ccccc1)NNC(=O)COc1ccc(Br)cc1	50.1µM*	0.0%	22.6%[59 µM]	20µM*	5.2%	nt
COc1ccc(N2C(=O)CC(N3CCCCC3)C2=O)cc1 (stereo unspecified)	57.5%	0.7%	?	-14.5%	-16.4%	1.6%
O=[N+]([O-])c1ccc(COc2ccc(Br)cc2CN2CCOCC2)cc1	-6.6%	1.4%	50.1µM*	?	?	-8.6%
Cc1ccc(O)c(C(=O)C=Cc2ccccc2)c1	?	16.4%	nt	39.8µM*	nt	nt
O=C(CCC(=O)NNC(=O)COc1ccc(Br)cc1)NCc1ccccc1	57.0%	-0.1%	-6.1%	-3.0%[11.4 µM]	-12.8%	-0.7%
Cc1ccc(Nc2nc(NCc3ccco3)nc3nccnc23)cc1	33.9%	nt	nt	-7.1%	nt	nt
CCOC(=O)C1CCCN(Cc2ccc(OCC)cc2)C1 (stereo unspecified)	?	25.0%	8.91µM*	20µM*	?	nt
Cn1c(CNS(=O)(=O)c2ccc(Br)cc2)n[nH]c1=S	12.0%	21.9%	22.4µM*	7.94µM*	4.8%	6.6%
COc1cccc(CNC(=O)CCc2c(C)c3ccc(O)c(C)c3oc2=O)c1	42.9%	6.9%	-1.8%[59 µM]	-4.2%	-10.6%	nt
O=C(CCCCn1c(=O)c2ccccc2n(CC(=O)Nc2cccc(F)c2)c1=O)NCc1ccccc1Cl	26.7%	1.9%	0.9%[59 µM]	-1.7%	4.1%	nt
O=[N+]([O-])c1cc2c(c3cccnc13)COCO2	?	?	nt	25.1µM*	nt	nt
CCCn1c(CN2CCN(C(=O)c3ccco3)CC2)nc2cc(S(=O)(=O)N(C)C)ccc21	?	3.5%	39.8µM*	-8.2%	20.4%	-5.9%
CC1=C(C(=O)Nc2ccccc2)C(c2ccc(C)o2)n2c(s/c(=C/c3ccccc3)c2=O)=N1 (stereo unspecified)	41.8%	-12.5%	-8.2%	-5.6%	1.6%	nt
CCOc1ccc(CCNc2ncnc3onc(C)c23)cc1OCC	31.9%	-7.7%	-2.9%[59 µM]	-9.1%	4.5%[57.1 µM]	nt
